# Screening results as filed in PubChem BioAssay.
# Nrf2 ARE act – Nrf2 pathway activation; AREc32 ARE-luciferase reporter (MCF7-derived line), luminescence, 24 h; Potency, µM (series often up to 46.1 µM), most hits filed as activators; AID 624171; actives 0.31% (n = 410,000); note: nearly all actives have a fitted effect of over 65% in size
#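 Cells of the AREc32 ARE-luciferase line are plated in OPTI-MEM containing 5% FBS and left overnight at 37 deg C. Compounds are pinned in, incubation continues 24 hr, and firefly luciferase signal is then measured.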
# Nrf2 inh – blocks Nrf2 signaling. Potency, µM (top dose mostly 46 µM), usual class: inhibitors. A549 ARE-Fluc reporter, luciferase luminescence, 18-24 h. AID 504444. actives 2.1% (n = 360,000); note: nearly all actives have a fitted effect of over 60% in size
#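 Two sequential reads on A549 ARE_Fluc cells exposed to compound for 18-24 h: a CellTiter-Fluor fluorescence read for viability, then a luciferase luminescence read for Nrf2/ARE activity.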
# A549 viability – kills or reduces viability of A549 cells in Nrf2 counter-screen; A549 ARE-Fluc cells, CellTiter-Fluor viability, 18-24 h; Potency, µM (doses to about 46 µM), actives largely listed as inhibitors; actives 0.16% (n = 390,000)
#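 Cytotoxicity counterscreen: CellTiter-Fluor fluorescence was measured in A549 ARE_Fluc cells after 18-24 h of compound exposure in a concentration series. The subsequent BugLite luminescent read reports ARE-luciferase activity.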
# IL2 activator – activates IL-2 in a cell-based reporter assay; IL-2 activation reporter assay, cell-based qHTS; stimulated with anti-CD3/CD4/CD28 beads; in transgenic mouse T cells; activation, % (series mostly up to about 46 µM); actives 0.065% (n = 360,000); AID 652025; in the data active = activation above about 50%; inconclusive = mostly about 30% to 49%
#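 Quantitative HTS in unstimulated transgenic mouse T cells, with memory T cells as non-tolerant control and PMA/ionomycin as tolerance-bypass control. Compound pretreatment lasted 60 minutes before 18 h bead stimulation; EGFP/DsRed fluorescence read.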
# Hits are given with their value; - = inactive; ? = inconclusive; . = no result shown; [ ] = dose if it differs, or a comment. Shown are actives, neighbours in structure and some others; about 2.3% of the full set was active somewhere. Unless noted, calls come from the whole dose curve; as a rule, active = well fitted curve in the direction sought with a large enough effect; inconclusive = small, poorly fitted or top-dose-only effect, or another doubt; inactive = no such curve, though single readings can be large; an effect the other way counts as inactive or inconclusive.
SMILES,Nrf2 ARE act,Nrf2 inh,A549 viability,IL2 activator
O=C(O)CN1C(=O)/C(=C/c2ccc(-c3cccc(Cl)c3)o2)SC1=S,.,-,-,.
O=C1CCc2cc(S(=O)(=O)Nc3cccc(C(F)(F)F)c3)ccc2N1,.,?,-,.
CCC(=O)NC(c1ccc(C)cc1)c1cc(Cl)c2cccnc2c1O (configuration not stated),-,?,-,-
COc1ccc(CCNC(=O)c2cc3ccc(Cl)cc3nc2N)cc1,-,.,.,-
COc1ccc(C(NCC(=O)NC(C)c2ccc(Cl)cc2)c2ccccc2)cc1 (configuration not stated),-,14.6µM,?,-
COc1ccc(Cl)cc1C(=O)Nc1ccc(NC(C)=O)cc1,-,-,-,-
CCC(C)[C@H](NC(=O)N1CCN(c2cccc(C(F)(F)F)c2)CC1)C(=O)OC (some centres not stated),-,18.4µM,-,-
CCOc1ccc(CN2CCN(S(=O)(=O)c3ccc(NC(C)=O)cc3)CC2)cc1,-,21µM,-,-
CC1CCc2onc(C(=O)N3CCN(c4cccc(C(F)(F)F)c4)CC3)c2C1 (configuration not stated),-,20.6µM,-,.
Cc1cccc(N2CCN(C(=O)C3CCCN(S(=O)(=O)c4ccc(Br)s4)C3)CC2)c1C (configuration not stated),-,10.3µM,-,.
Cc1ccc(S(=O)(=O)Nc2cccc(C(=O)NC3CCN(Cc4ccccc4)CC3)c2)cc1F,-,10.3µM,?,-
CCCn1c(=O)c2sccc2n2c(CCCC(=O)NCCc3ccc(Cl)cc3)nnc12,-,-,-,.
Cc1ccc(O)c(NC(=O)c2noc3c2CCCCC3)c1,?,-,-,-
Cc1ccc(C(=O)NC(=C(Cl)Cl)S(=O)(=O)c2ccc(C)cc2)cc1,11.2µM,-,-,-
CCC(C)Sc1cc(-c2nc3ccc(C)cn3c2NCc2ccccc2)ccc1OC (configuration not stated),-,20.6µM,16.4µM,-
CC(=O)Oc1c(I)cc(I)cc1C(=O)Nc1ccc(Cl)cc1,-,23.1µM,?,-
Cc1cc(/C=C2\SC(=Nc3ccccc3)NC2=O)c(C)n1-c1ccc(S(N)(=O)=O)cc1,-,.,8.2µM,-
O=C(COc1ccc(Br)cc1)Nc1ccc(CN2CCOCC2)cc1,-,23.1µM,-,-
COc1ccc(OC)c(NC(=O)c2c(NCc3ccc(C)o3)sc3c2CCC(C)C3)c1 (configuration not stated),-,.,-,.
O=C(Nc1nc(-c2ccccc2)cs1)c1ccccc1NS(=O)(=O)c1ccc(F)cc1,-,6.51µM,?,-
COc1cccc2[nH]c3c(N4CCC5(CC4)OCCO5)ncnc3c12,-,-,-,-
CCCCN(CCCC)S(=O)(=O)c1ccc2oc(C(=O)NCc3ccc(C)cc3)c(C)c2c1,-,.,-,.
Cc1ccc(N2CCn3c2nc2c3c(=O)n(CCc3ccccc3)c(=O)n2C)cc1C,-,-,-,.
CCC(C)NC(=S)Nc1ccc(C(=O)OC)cc1 (configuration not stated),-,18µM,-,-
CC(C)c1ccc(C(O)P(=O)(OC2CCCCC2)OC2CCCCC2)cc1 (configuration not stated),-,16µM,?,-
SMILES,Nrf2 ARE act,Nrf2 inh,A549 viability,IL2 activator
Cc1cccc(N2CCN(C(=O)c3ccc4nc(-c5ccco5)c(-c5ccco5)nc4c3)CC2C)c1 (configuration not stated),-,21µM,?,-
Cc1ccc(NC(=O)c2ccc(F)c(S(=O)(=O)NCCc3ccccc3)c2)cc1F,-,.,?,.
COc1ccc(-c2onc(C)c2C)cc1S(=O)(=O)N1CCc2ccccc21,-,18.4µM,-,.
Cc1ccc(/C(N)=N/OC(=O)c2ccc(F)cc2)cc1,-,?,-,-
Cc1ccc2c(C(=O)N3CCN(c4ccccc4)CC3)cc(-c3cccnc3)nc2c1C,-,21µM,?,-
COc1cccc(NC(=O)c2sc(NC(=O)c3ccncc3)nc2C)c1,-,11.6µM,-,-
O=[S+]([O-])(c1ccc2ncsc2c1)N1CCN([S+](=O)([O-])c2c(F)cccc2F)CC1,.,-,-,.
CN(C)C(=O)c1ccc(NC(=O)c2cc(-c3ccco3)nc3ccccc23)cc1,11.2µM,-,-,-
COC(=O)c1ccccc1NC(=O)CCS(=O)(=O)c1nc(-c2ccc3c(c2)OCO3)cc(C(F)(F)F)n1,-,-[9.27 µM],-,.
CCC(C)c1ccc(S(=O)(=O)N2CCN(C(=O)c3ccc(Cl)c(S(=O)(=O)N4CCOCC4)c3)CC2)cc1 (configuration not stated),-,10µM,-,-
Cc1nc2c(nc1C)C(=O)c1ccccc1C2=O,-,16.4µM,?,-
c1nc(NCCCN2CCCCC2)c2cc(-c3ccc4c(c3)OCO4)ccc2n1,.,-,-,.
O=C(/C=C/c1ccc(Cl)cc1Cl)Nc1ccc(CN2CCOCC2)cc1,-,7.31µM,-,-
O=C(Cn1cc(SCc2ccccc2Cl)c2ccccc21)N1CCCCCC1,-,?,-,.
COc1ccc(C(=O)/C(C#N)=N/Nc2cccc([N+](=O)[O-])c2)cc1,?,23µM,?,-
Cc1ccc2c(c1)sc(-c1ccc(N(C)C)cc1)[n+]2C,-,2.1µM,?,-
O=C(NCc1ccc(Cl)cc1)c1ccc(NC(=O)N2CC3CCCN3c3ccccc32)cc1 (configuration not stated),-,-,-,.
CC(C)(C)NC(=O)/C(=C\c1ccco1)NC(=O)c1cccs1,-,-,-,-
CCOc1ccc(-n2c(=O)c3c(C)c(C)sc3n(Cc3c(F)cccc3Cl)c2=O)cc1,-,-,-,.
O=C(COc1ccc(S(=O)(=O)N2CCOCC2)cc1)Nc1ccc(Br)cc1,-,?,-,-
CCOC(=O)c1oc2ccc(S(=O)(=O)n3nc(-c4cc(OC)cc(OC)c4)cc3N)cc2c1C,-,-,-,.
CCOC(=O)c1c(-c2ccc(OC)cc2)csc1NC(=O)CSc1ncnc2sccc12,-,14.6µM,-,-
Cc1cc(C)c(NC(=O)COC(=O)c2cccc3c2C(=O)c2ccccc2C3=O)c(C)c1,-,16µM,-,-
CC/C(=N\Nc1ccc([N+](=O)[O-])cc1)c1ccccc1,-,21µM,?,-
CCc1c(C)nc2nncn2c1NCc1ccc(Cl)cc1,-,8.2µM,-,.
SMILES,Nrf2 ARE act,Nrf2 inh,A549 viability,IL2 activator
O=C(Nc1ccc(Cl)cc1)C1CCN(c2nc3ccccc3nc2C(F)(F)F)CC1,-,?,-,.
Cc1ccc(-n2c(=O)c3c(cnn3C)n(CC(=O)Nc3c(C)cccc3C)c2=O)cc1,-,-[9.27 µM],?,.
CCCc1nn2c(=O)cc(COC(=O)c3cccc(NC(=O)c4ccc(OCC)cc4)c3)nc2s1,-,.,-,.
Cc1noc(C)c1C(=O)Nc1nc(-c2cccs2)cs1,16µM,?,-,-
CC(=O)c1ccc(S(=O)(=O)N2CCN(C(=O)c3ccc(N)c([N+](=O)[O-])c3)CC2)cc1,-,-,-,-
O=C1c2ccccc2-c2nc3ccccc3nc21,-,?,-,-
O=C(Cc1cccc2ccccc12)Nc1ccc(-c2cc3ccccc3oc2=O)cc1,-,5.8µM,-,-
COc1ccc(NC(=O)Cn2c3ccc(OC)cc3c3nc4n(c(=O)c32)CCS4)cc1,-,23µM,-,-
COc1ccc(CN2C(=O)c3ccccc3NC2c2ccc(OC)c(COc3ccc(NC(C)=O)cc3)c2)cc1 (configuration not stated),.,-,-,.
